An excerpt weighted towards active compounds, which were near 4.8% of everything screened.
PfHsp90 set2 = growth inhibition of yeast expressing Plasmodium Hsp90 | S. cerevisiae expressing PfHsp90, BacTiter-Glo ATP, 48 h; yeast lacking PDR1 and PDR3 efflux regulators | inhibition, % at 9.4 µM | actives 0.32% (n = 310,000) | AID 504621;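 active = every replicate shows inhibition above about 80%, whatever the replicate mean, limit read from the data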;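 also: 0% = DMSO neutral controls and 100% = 20 µM radicicol positive controls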
tim10-1 inh = growth inhibitors of tim10-1 mutant yeast. S. cerevisiae tim10-1 ts strain growth, BacTiter-Glo, 24 h. AID 463190. inhibition, % at 20 µM. actives 2.2% (n = 330,000);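 active = inhibition of at least 40%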;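 also: mutant grown at 25 °C; 0% = DMSO wells with yeast and 100% = wells holding no yeast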
SKKanGAS inh = inhibitors of SKKanGAS S. pyogenes growth in kanamycin (SK-promoter or general growth effect); BacTiter-Glo, 6 h; inhibition, % at 7.5 µM; actives 1.3% (n = 300,000); AID 1662;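 active = mean replicate score, as percent of positive control median, at least 50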;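 also: strain carries kanamycin resistance gene driven by streptokinase promoter and grows in 40 µg/ml kanamycin; loss of luminescence reflects streptokinase promoter inhibition or plain growth inhibition; 0% = median of DMSO wells and 100% = positive control at its reference dose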
tim23-1 inh = tim23-1 yeast growth inhibition | AID 463212 | actives 1.3% (n = 330,000) | inhibition, % at 20 µM | S. cerevisiae tim23-1 growth, BacTiter-Glo luminescence, 24 h;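 active = growth inhibition of the mutant yeast at or above 50%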;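 also: temperature-sensitive mutant grown at 25 °C; plate controls were DMSO-treated mutant yeast for no effect and medium wells lacking yeast for full effect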
NALP1 yeast inh = blocks the NALP1 inflammasome reconstituted in yeast | AID 2071 | inhibition, % at 10 µM | S. cerevisiae NALP1/ASC/caspase-1 growth, X-gal OD620, 72 h | actives 0.61% (n = 280,000); in the data active = inhibition mostly above about 24%, no sharp cut-off; inactive = mostly below about 32%
TIM10 inh = TIM10 yeast growth inhibition | S. cerevisiae TIM10 strain growth, BacTiter-Glo luminescence, 24 h | inhibition, % at 10 µM | actives 1.4% (n = 330,000) | AID 463195;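 active = inhibition of 40% or more at the single tested concentration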;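 also: wild-type TIM10 isogenic control strain grown at permissive 25 °C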
tim10-1 confirm = confirmation of tim10-1 mutant yeast growth inhibitors. shares compounds with tim10-1 inh. S. cerevisiae tim10-1 ts strain growth, BacTiter-Glo, 24 h. inhibition, % at 20 µM. actives 56% (n = 7,400). AID 463213;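 active = inhibition of yeast growth at or above a set limit in either of two repeat tests at 20 µM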;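 also: tim10-1 mutant grown at permissive 25 °C to find synthetic lethal compounds; 0% = DMSO yeast wells and 100% = medium wells without yeast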
* hit, by the source's call; ? = inconclusive; · = no result given.

SMILES	PfHsp90 set2	tim10-1 inh	SKKanGAS inh	tim23-1 inh	NALP1 yeast inh	TIM10 inh	tim10-1 confirm
Cc1cc(-c2nnc3n2N=C(c2ccc(-c4ccccc4)cc2)CS3)n[nH]1	-26.8	31.8	47.0	45.7	-2.2	24.4	·
CCCOC(=O)c1ccc(NC(=O)c2c(Cl)ccc(Cl)c2OC)cc1	-55.2	48.0*	36.3	45.2	29.0	14.7	32.2*
Cc1cccc(-c2cc(C(=O)Nc3sc(C)c(C)c3C(N)=O)c3ccccc3n2)c1	1.3	30.3	13.3	31.9	11.4	12.0	·
CN(NS(=O)(=O)c1ccc(F)cc1)c1ncc(C(F)(F)F)cc1Cl	-29.1	16.1	3.7	9.7	3.7	12.1	·
CCOc1ccc(NC(=O)C2CCCN2S(=O)(=O)c2ccc(OCC)cc2)cc1 (stereo not given)	2.2	28.2	-0.7	18.9	10.7	-2.9	·
O=S(=O)(/C=C/c1ccccc1)n1cnc2ccccc21	-0.7	44.4*	-2.2	29.0	4.8	37.6	32.3*
CCOP(=O)(OCC)/C(=N/OC(=O)c1ccc(Cl)cc1Cl)C(N)=O	-23.1	15.1	-9.6	-0.3	-1.4	9.8	·
Cc1cccc(-n2nnnc2-c2cnccc2C(F)(F)F)c1C	-8.7	2.8	-1.9	2.9	27.4	6.9	·
O=C(c1ccc(Cn2c(=O)[nH]c3ccccc3c2=O)cc1)N1CCN(c2ccccn2)CC1	7.1	-4.1	-2.7	-2.3	33.9	2.0	·
COc1ccc(-c2nc(CS(=O)(=O)CC(=O)Nc3ccc(Cl)cc3)c(C)o2)cc1	-1.2	9.5	5.4	7.6	17.4	5.1	·
Cc1cccc(-n2nc(C(=O)c3ccco3)cc(-c3nc4ccccc4[nH]3)c2=N)c1	4.4	50.5*	?	16.7	40.2	26.8	25.0
O=C(NC(=S)Nc1cccc(C(F)(F)F)c1)c1csnn1	-7.2	52.0*	5.9	42.6	5.0	13.9	35.6*
COc1cc(/C=c2\sc3nc(-c4ccncc4)nn3c2=O)ccc1OC(C)=O	·	·	·	·	-16.3	·	·
Cc1ccc(N=C2C(=O)Nc3ccc(Br)cc32)cc1	18.5	48.5*	2.1	33.3	23.2	6.5	8.0
S=C1NC2(CCCCC2)NN1c1ccccc1	-4.6	2.4	-7.7	-31.4	9.3	-31.9	·
COc1ccc(C(=O)Nc2ccc3[nH]ncc3c2)cc1	6.0	-0.5	-3.6	5.1	4.0	-8.5	·
COc1cccc(NC(=S)NC(=O)c2cncc(Br)c2)c1	-12.2	46.7*	1.9	44.7	·	36.9	6.8
CCO[C@H]1OC(C(=O)N2CCOCC2)=C[C@@H](c2cn(C(C)=O)c3ccccc23)[C@@H]1CCCO	1.3	1.5	1.5	2.4	-9.2	7.7	·
O=C(NCCc1ccc(Cl)cc1)C1CCN(S(=O)(=O)c2cccs2)CC1	24.9	49.7*	-2.7	15.4	10.3	36.4	39.8*
COc1cc(/C=C2\CC/C(=C\c3ccc(OCCO)c(OC)c3)C2=O)ccc1OCCO	-17.5	49.2*	37.7	32.4	-1.2	10.1	40.2*
COC(=O)CC#N	-8.2	-6.4	·	-21.2	·	7.7	·
O=C(OCc1nnc(-c2ccccc2)o1)c1ccco1	-8.4	40.8*	0.8	-11.3	-3.8	14.9	12.4
N=c1n(Cc2ccccc2)c2ccccc2n1CC(O)COc1ccc(Cl)cc1Cl (stereo not given)	-24.0	40.0*	·	6.9	12.3	18.0	-1.5
COC(=O)c1ccccc1NC(=O)c1sc(=S)n(C)c1N	-21.8	46.1*	-6.7	30.2	0.8	35.0	22.4
CN(C)S(=O)(=O)c1cccc(NC(=S)NN=C(Cc2ccccc2)Cc2ccccc2)c1	-45.3	43.6*	8.1	41.0	12.3	21.9	22.0
C=CCNC(=S)NNc1nc2c(c(=O)[nH]1)C1(CCCCC1)Cc1ccccc1-2	-12.4	52.2*	12.1	31.1	11.6	39.1	41.5*
Fc1cccc(-n2c(-c3cccs3)nc3nc4ccccc4nc32)c1	·	25.6	-5.6	-1.7	·	-9.0	·
O=C(Cn1c(C(F)(F)F)nc2ccccc21)N=Nc1c(O)[nH]c2ccc(Br)cc12	-11.6	9.8	-1.3	-2.9	11.2	6.8	·
O=C(c1cn(-c2ccccc2)nc1-c1cccc(Br)c1)N1CCOCC1	47.6	33.7	0.6	35.7	-2.7	7.9	·

Screens (PubChem)
